# ± gives the standard deviation of the averaged measurements.
# Experiments:
# Assay in all cases: promoter activity interaction Z-score (Lux/OD deviation from empty-vector control); higher = stronger promoter induction by the compound
# [1] = test system: E. coli BW25113 acrABp lux reporter
# Summary of the method: (§1)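 E. coli BW25113 (wild type or marA, soxS or rob deletion) carrying low-copy luxCDABE promoter reporters grew in 40 µl LB Lennox in 384-well plates at 37°C. Each compound was tested at four 1:2 dilutions in biological duplicates. OD600 and luminescence were read every 30 min for 12 h. Areas were taken over 0–8 h (wild type) or 1–9 h (mutants), and wells below 10% of median growth area were removed. The score is the Z-transformed residual of growth-normalised luminescence fitted against the empty-vector control.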
# [2] = test system: E. coli BW25113 micFp lux reporter
# Summary of the method: as §1
# [3] = test system: E. coli BW25113 ompFp lux reporter
# Summary of the method: as §1
# [4] = test system: E. coli BW25113 robp lux reporter
# Summary of the method: as §1
# [5] = test system: E. coli BW25113 soxSp lux reporter
# Summary of the method: as §1
# [6] = test system: E. coli BW25113 tolCp lux reporter
# Summary of the method: as §1
# [7] = 18.3 µg/ml, genetic background: wild type
# [8] = 18.3 µg/ml, genetic background: ΔmarA
# [9] = 18.3 µg/ml, genetic background: Δrob
# [10] = 18.3 µg/ml, genetic background: ΔsoxS
# [11] = 36.5 µg/ml, genetic background: wild type
# [12] = 36.5 µg/ml, genetic background: ΔmarA
# [13] = 36.5 µg/ml, genetic background: Δrob
# [14] = 36.5 µg/ml, genetic background: ΔsoxS
# [15] = 73.1 µg/ml, genetic background: wild type
# [16] = 73.1 µg/ml, genetic background: ΔmarA
# [17] = 73.1 µg/ml, genetic background: Δrob
# [18] = 73.1 µg/ml, genetic background: ΔsoxS
# [19] = 146.1 µg/ml, genetic background: wild type
# [20] = 146.1 µg/ml, genetic background: ΔmarA
# [21] = 146.1 µg/ml, genetic background: Δrob
smiles,measurement,setting,value
O=C(O)CN(CCN(CC(=O)O)CC(=O)O)CC(=O)O,promoter activity interaction Z-score,[1]; [7],-0.0934 ± 0.22
same,promoter activity interaction Z-score,[1]; [8],-0.603 ± 0.65
same,promoter activity interaction Z-score,[1]; [9],-0.36 ± 0.3
same,promoter activity interaction Z-score,[1]; [10],-0.525 ± 0.13
same,promoter activity interaction Z-score,[1]; [11],-0.397 ± 0.38
same,promoter activity interaction Z-score,[1]; [12],-0.546 ± 0.64
same,promoter activity interaction Z-score,[1]; [13],-0.8 ± 0.08
same,promoter activity interaction Z-score,[1]; [14],-0.688 ± 0.13
same,promoter activity interaction Z-score,[1]; [15],-0.174 ± 0.17
same,promoter activity interaction Z-score,[1]; [16],-0.55 ± 0.59
same,promoter activity interaction Z-score,[1]; [17],-0.865 ± 0.14
same,promoter activity interaction Z-score,[1]; [18],-0.724 ± 0.18
same,promoter activity interaction Z-score,[1]; [19],-0.36 ± 0.21
same,promoter activity interaction Z-score,[1]; [20],-1.25 ± 0.29
same,promoter activity interaction Z-score,[1]; [21],0.682 ± 0.76
same,promoter activity interaction Z-score,[2]; [7],0.0311 ± 0.38
same,promoter activity interaction Z-score,[2]; [8],0.0253 ± 0.09
same,promoter activity interaction Z-score,[2]; [9],-0.0661 ± 0.029
same,promoter activity interaction Z-score,[2]; [10],0.33 ± 0.3
same,promoter activity interaction Z-score,[2]; [11],0.187 ± 0.43
same,promoter activity interaction Z-score,[2]; [12],0.106 ± 0.075
same,promoter activity interaction Z-score,[2]; [13],-0.0635 ± 0.073
same,promoter activity interaction Z-score,[2]; [14],0.413 ± 0.38
same,promoter activity interaction Z-score,[2]; [15],0.253 ± 0.014
same,promoter activity interaction Z-score,[2]; [16],0.129 ± 0.061
same,promoter activity interaction Z-score,[2]; [17],0.0924 ± 0.051
same,promoter activity interaction Z-score,[2]; [18],0.66 ± 0.28
same,promoter activity interaction Z-score,[2]; [19],1.76 ± 0.36
same,promoter activity interaction Z-score,[2]; [20],2.53 ± 1.4
same,promoter activity interaction Z-score,[2]; [21],2.95 ± 1.1
same,promoter activity interaction Z-score,[3]; [7],-0.399 ± 0.35
same,promoter activity interaction Z-score,[3]; [8],-0.581 ± 0.52
same,promoter activity interaction Z-score,[3]; [9],-0.522 ± 0.013
same,promoter activity interaction Z-score,[3]; [10],0.261 ± 0.35
same,promoter activity interaction Z-score,[3]; [11],-0.73 ± 0.2
same,promoter activity interaction Z-score,[3]; [12],-0.519 ± 0.045
same,promoter activity interaction Z-score,[3]; [13],-0.748 ± 0.082
same,promoter activity interaction Z-score,[3]; [14],0.0564 ± 0.85
same,promoter activity interaction Z-score,[3]; [15],-1.22 ± 0.24
same,promoter activity interaction Z-score,[3]; [16],-0.836 ± 0.33
same,promoter activity interaction Z-score,[3]; [17],-0.994 ± 0.2
same,promoter activity interaction Z-score,[3]; [18],0.0122 ± 0.85
same,promoter activity interaction Z-score,[3]; [19],-1.07 ± 0.81
same,promoter activity interaction Z-score,[3]; [20],-1.23 ± 0.21
same,promoter activity interaction Z-score,[3]; [21],-1.04 ± 0.81
same,promoter activity interaction Z-score,[4]; [7],-0.212 ± 0.066
same,promoter activity interaction Z-score,[4]; [8],-1.05 ± 0.051
same,promoter activity interaction Z-score,[4]; [9],0.174 ± 0.67
same,promoter activity interaction Z-score,[4]; [10],0.244 ± 0.58
same,promoter activity interaction Z-score,[4]; [11],-0.656 ± 0.16
same,promoter activity interaction Z-score,[4]; [12],-0.174 ± 0.088
same,promoter activity interaction Z-score,[4]; [13],-0.454 ± 0.91
same,promoter activity interaction Z-score,[4]; [14],0.113 ± 1.1
same,promoter activity interaction Z-score,[4]; [15],-0.785 ± 0.22
same,promoter activity interaction Z-score,[4]; [16],-0.143 ± 0.47
same,promoter activity interaction Z-score,[4]; [17],-0.796 ± 0.055
same,promoter activity interaction Z-score,[4]; [18],-0.553 ± 0.47
same,promoter activity interaction Z-score,[4]; [19],-1.32 ± 0.071
same,promoter activity interaction Z-score,[4]; [20],-1.53 ± 0.59
same,promoter activity interaction Z-score,[5]; [7],-0.509 ± 0.063
same,promoter activity interaction Z-score,[5]; [8],-0.316 ± 0.052
same,promoter activity interaction Z-score,[5]; [9],-0.315 ± 0.048
same,promoter activity interaction Z-score,[5]; [10],-0.181 ± 0.14
same,promoter activity interaction Z-score,[5]; [11],-0.478 ± 0.23
same,promoter activity interaction Z-score,[5]; [12],-0.479 ± 0.017
same,promoter activity interaction Z-score,[5]; [13],-0.494 ± 0.011
same,promoter activity interaction Z-score,[5]; [14],-0.421 ± 0.15
same,promoter activity interaction Z-score,[5]; [15],-0.487 ± 0.045
same,promoter activity interaction Z-score,[5]; [16],-0.43 ± 0.35
same,promoter activity interaction Z-score,[5]; [17],-0.698 ± 0.13
same,promoter activity interaction Z-score,[5]; [18],-0.236 ± 0.11
same,promoter activity interaction Z-score,[5]; [19],1.26 ± 0.066
same,promoter activity interaction Z-score,[5]; [20],1.71 ± 1.1
same,promoter activity interaction Z-score,[5]; [21],1.4 ± 0.082
same,promoter activity interaction Z-score,[6]; [7],0.221 ± 0.32
same,promoter activity interaction Z-score,[6]; [8],-0.411 ± 0.67
same,promoter activity interaction Z-score,[6]; [9],-0.43 ± 0.067
same,promoter activity interaction Z-score,[6]; [10],0.426 ± 0.54
same,promoter activity interaction Z-score,[6]; [11],0.548 ± 0.048
same,promoter activity interaction Z-score,[6]; [12],-0.02 ± 1
same,promoter activity interaction Z-score,[6]; [13],-0.146 ± 0.27
same,promoter activity interaction Z-score,[6]; [14],-0.2 ± 0.11
same,promoter activity interaction Z-score,[6]; [15],-0.165 ± 0.86
same,promoter activity interaction Z-score,[6]; [16],-0.102 ± 0.4
same,promoter activity interaction Z-score,[6]; [17],-0.0689 ± 0.14
same,promoter activity interaction Z-score,[6]; [18],0.835 ± 0.86
same,promoter activity interaction Z-score,[6]; [19],1.75 ± 0.63
same,promoter activity interaction Z-score,[6]; [20],1.55 ± 0.38
same,promoter activity interaction Z-score,[6]; [21],1.79 ± 0.72
